{"source": "PubChem BioAssay (NCATS)", "note": "A number with no mark means an inactive call. No rule for the calls is given here. Potency is read from the fitted curve at half-maximal effect."}
{"test_system": "HIV-1 nucleocapsid protein NCp7 (binding to TG oligonucleotide)", "assay": "HIV Nucleocapsid (AID 346);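 also: potency is for inhibitors that block NC binding and lower polarization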", "settings": "HIV-1 NC / fluorescein-TGTGTGTG probe, fluorescence polarization", "summary_of_the_method": "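Fluorescence polarization readout: labelled TG4xF oligo (10 nM) with 100 nM nucleocapsid protein, high-salt (250mM NaCl) Hepes pH 7.5 buffer containing zinc and fresh reducing agents. Compounds added by pin tool; incubation 1 hr, room temperature.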", "units": {"Potency": "µM"}}
{"compound": "CN1CCN(c2ncc3ncc(=O)n(Cc4cccs4)c3n2)CC1", "Potency": "> 20"}
{"compound": "CC(=O)N1CCC[C@@]2(CCN(Cc3ccccc3)C2)C1", "Potency": "> 20"}
{"compound": "CN1CCN(c2ncc3nc(CCc4ccccc4)c(=O)n(C)c3n2)CC1", "Potency": "> 20"}
{"compound": "COCCn1c(=O)c(-c2ccc(F)cc2)nc2cnc(Oc3cccc(Cl)c3)nc21", "Potency": "> 20"}
{"compound": "CS(=O)(=O)N1CCC[C@@]2(CCN(c3ncccn3)C2)C1", "Potency": "> 20"}
{"compound": "O=c1c(-c2ccc(F)cc2)nc2cnc(N3CCOCC3)nc2n1C1CC1", "Potency": "> 20"}
{"compound": "N#Cc1cccc(NC(=O)N2CC[C@@]3(CCCN(C(=O)c4cc(C(F)(F)F)cc(C(F)(F)F)c4)C3)C2)c1", "Potency": "> 20"}
{"compound": "Cc1ccccc1-c1cc(-n2ccnc2)ncn1", "Potency": "> 20"}
{"compound": "COc1ccc(CNc2ncnc3ccc(-c4cccc(NS(C)(=O)=O)c4)cc23)c(OC)c1", "Potency": "> 20"}
{"compound": "O=C(c1cccc(F)c1)N1CCC[C@@]2(CCN(c3ccccn3)C2)C1", "Potency": "> 20"}
{"compound": "COCCn1c(=O)c(C)nc2cnc(N3CCNCC3)nc21", "Potency": "> 20"}
{"compound": "Cn1cccc1C(=O)N1CCC[C@@]2(CCN(C(=O)Nc3cccc(F)c3)C2)C1", "Potency": "> 20"}
{"compound": "CCNc1ncc2nc(-c3cccc(C#N)c3)c(=O)n(CCC#N)c2n1", "Potency": "> 4"}
{"compound": "COc1ccc(NC(=O)N2CCCC3(CCN(C(C)=O)CC3)C2)cc1", "Potency": "> 20"}
{"compound": "COCC(=O)N1CCC[C@@]2(CCN(C(=O)Nc3cccc(C#N)c3)C2)C1", "Potency": "> 20"}
{"compound": "COc1ccc(C(=O)N2CCC3(CC2)CN(CC(C)C)C3)cc1", "Potency": "> 20"}
{"compound": "O=C(c1ccncc1)N1CCC[C@@]2(CCN(c3ncccn3)C2)C1", "Potency": "> 20"}
{"compound": "COc1ccc(-c2nc3cnc(OC)nc3n(CCC#N)c2=O)cc1", "Potency": "> 20"}
{"compound": "CC(C)CN1CCCC2(CCN(C(=O)c3cccn3C)CC2)C1", "Potency": "> 20"}
{"compound": "CCNc1ncc2nc(CCc3ccccc3)c(=O)n(C[C@H]3CCCO3)c2n1", "Potency": "> 20"}
{"compound": "COc1ccc(C(=O)N2CCC3(CCCN(Cc4nccs4)C3)CC2)cc1", "Potency": "> 20"}
{"compound": "COc1ccc(-n2c(=O)c(-c3cccs3)nc3cnc(N(C)C)nc32)cc1", "Potency": "> 4"}
{"compound": "O=S(=O)(c1ccccc1)N1CCC2(CCCN(Cc3cc(C(F)(F)F)cc(C(F)(F)F)c3)C2)CC1", "Potency": "> 20"}
{"compound": "Cc1cccc(CNc2ccnc(-c3ccccc3Cl)n2)c1", "Potency": "> 20"}
{"compound": "COc1ccc2[nH]cc(CCNc3ccnc(-c4c(C)noc4C)n3)c2c1", "Potency": "> 20"}
{"compound": "COCC(=O)N1CCC2(CC1)CN(C(=O)Nc1ccccc1)C2", "Potency": "> 20"}
{"compound": "O=C(Nc1ccccc1)N1CCC2(CCNCC2)CC1", "Potency": "> 20"}
{"compound": "COc1cccc(-c2nc(NCc3cnc(C)cn3)c3ccccc3n2)c1", "Potency": "> 20"}
{"compound": "COCCn1c(=O)c(-c2cccc(C#N)c2)nc2cnc(N3CCN(C)CC3)nc21", "Potency": "> 20"}
{"compound": "COCCn1c(=O)c(CCc2ccccc2)nc2cnc(N3CCOCC3)nc21", "Potency": "> 20"}
{"compound": "O=C(Nc1cccc(F)c1)N1CCCC2(CCN(C(=O)c3cc(C(F)(F)F)cc(C(F)(F)F)c3)CC2)C1", "Potency": "> 20"}
{"compound": "N#Cc1cccc(NC(=O)N2CCCC3(CCN(C(=O)c4cccc(F)c4)CC3)C2)c1", "Potency": "> 20"}
{"compound": "O=C(c1cnccn1)N1CCC[C@@]2(CCN(c3ccccn3)C2)C1", "Potency": "> 20"}
{"compound": "CS(=O)(=O)N1CCC2(CCCN(Cc3ccc(C#N)cc3)C2)CC1", "Potency": "> 20"}
{"compound": "CC(C)NC(=O)N1CC[C@@]2(CCCN(C(=O)c3ccco3)C2)C1", "Potency": "> 20"}
{"compound": "COc1ccc(-n2c(=O)c(-c3cccs3)nc3cnc(Oc4ccccc4)nc32)cc1", "Potency": "> 4"}
{"compound": "COCCn1c(=O)c(CCc2ccccc2)nc2cnc(N3CCNCC3)nc21", "Potency": "> 20"}
{"compound": "N#CCCn1c(=O)c(-c2cc(F)cc(F)c2)nc2cnc(Oc3ccccc3)nc21", "Potency": "> 20"}
{"compound": "COc1ccc(Oc2ncc3nc(C)c(=O)n(Cc4cccc(OC)c4)c3n2)cc1", "Potency": "> 20"}
